Source: PubChem BioAssay
AMA1 RON2 block: qHTS for Inhibitors of AMA1-RON; Towards Development of Antimalarial Drug Lead: Primary Screen; AlphaScreen AMA1-biotinylated RON2 peptide binding; Potency, µM (top dose mostly 58.2 µM), for inactives: at the highest dose activity change, negative = inhibition, most hits filed as inhibitors; hit rate 0.2% among 360,000;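 note: 0% = vehicle wells and -100% = peptide control; nearly all actives have a fitted effect of over 45% in size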
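AMA1 (3D7) with his tag at 25 nM final met compounds first, then biotinylated RON2 peptide at 25 nM; detection used donor plus acceptor beads, 10 µg/mL apiece, read by AlphaScreen after 30 min at room temperature.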
AmpC no deterg: qHTS Inhibitors of AmpC Beta-Lactamase (assay without detergent); AmpC nitrocefin hydrolysis, absorbance 480 nm, 0.0001% Triton; AID 485341, 2010; P00811; hit rate 0.52% among 330,000; Potency, µM (series often up to 57.1 µM), for the others: at the highest dose activity change, negative = inhibition, usual class: inhibitors;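 note: plate controls were no compound for no effect and no enzyme for full effect; nearly all actives have a fitted effect of over 20% in size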
Target sequence (P00811 whole entry, looked up): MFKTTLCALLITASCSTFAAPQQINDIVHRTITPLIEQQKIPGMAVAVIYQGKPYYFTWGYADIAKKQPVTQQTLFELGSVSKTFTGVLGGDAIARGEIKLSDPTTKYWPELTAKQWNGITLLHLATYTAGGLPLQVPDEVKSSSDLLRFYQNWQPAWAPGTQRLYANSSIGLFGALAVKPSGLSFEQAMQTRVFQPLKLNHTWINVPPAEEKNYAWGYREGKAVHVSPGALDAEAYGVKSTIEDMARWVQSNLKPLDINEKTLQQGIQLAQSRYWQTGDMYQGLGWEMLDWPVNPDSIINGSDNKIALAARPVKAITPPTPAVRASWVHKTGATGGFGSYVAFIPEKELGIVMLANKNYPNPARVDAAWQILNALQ
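20 mM phosphate pH 7.0 + 0.01% (detergent screen) or 0.0001% Triton X-100; 5.3 nM AmpC reagent; cpd preinc 15 min RT; nitrocefin (800 uM stock) to start; A480 q20 s × 4 min; Activity was normalised to no-enzyme and no-compound control wells.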
HCV inhibitor: qHTS Assay for Inhibitors of Hepatitis C Virus (HCV) | Huh7.5.1 HCVcc-Cre infection, luciferase reporter, 44 h | Potency, µM (series often up to 41.8 µM), without a hit: at the top dose activity change, negative = inhibition, most hits filed as inhibitors | hit rate 3.4% among 340,000
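1,000 cells/well; 4 h culture; + compound; + HCVcc-Cre (~0.5 moi); 44 h; luciferase substrate, RT 15 min; read 15 sec.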
AmpC inh detg: qHTS Inhibitors of AmpC Beta-Lactamase (assay with detergent). P00811. AmpC hydrolysis of nitrocefin, absorbance 480 nm, 0.01% Triton. Potency, µM (highest dose often 114 µM), without a hit: at the highest dose activity change, negative = inhibition, most hits filed as inhibitors. hit rate 0.041% among 370,000. AID 485294, 2010;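 note: 0% = no-compound wells and -100% = no-enzyme wells; nearly all actives have a fitted effect of over 25% in size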
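AmpC (5.3 nM in the dispensed reagent) in 20 mM phosphate pH 7.0 with 0.01% (detergent screen) or 0.0001% Triton X-100 was preincubated with compounds for 15 min at room temperature. Nitrocefin was then added from an 800 uM solution, and hydrolysis was followed at 480 nm.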
Pf growth 96h: Primary qHTS for delayed death inhibitors of the malarial parasite plastid, 96 hour incubation | P. falciparum luciferase reporter growth, 96 h | Potency, µM (titrated, usually from 28.7 µM), inactives show at the highest dose activity change, negative = inhibition, actives largely listed as inhibitors | hit rate 6.9% among 320,000
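Compounds incubated with erythrocytes infected by luciferase-expressing P. falciparum (2% hematocrit, 0.05% parasitemia final) for 96 hours, 37 C in 5% CO2. Growth inhibition scored as decreased luciferase luminescence.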
Pf growth 48h: Primary qHTS for delayed death inhibitors of the malarial parasite plastid, 48 hour incubation | P. falciparum luciferase growth in erythrocytes, 48 h | Potency, µM (series often up to 28.7 µM), for inactives: top-dose activity change, negative = inhibition, actives largely listed as inhibitors | hit rate 5.9% among 310,000 | AID 504832, 2011
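Compounds are pin-transferred into medium, infected erythrocytes (2% hematocrit, 0.1% parasitemia final) are added, and plates sit one parasite generation at 37 C in 5% CO2. Detection reagent is then added and luminescence measured.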
An asterisk follows results filed as active; ? = inconclusive; nt = no result shown; [ ] = remark or other dose. A selection: hits, their analogues and other compounds. The true share with any hit is near 11%. Calls come from the whole dose curve; as a rule, active = well fitted curve in the direction sought with a large enough effect; inconclusive = small, poorly fitted or top-dose-only effect, or another doubt; inactive = no such curve, though single readings can be large; an effect the other way counts as inactive or inconclusive. Unless noted, % is set by controls: 0 for no effect and ±100 for the full control effect; potency is the fitted concentration of half-maximal effect.

SMILES | AMA1 RON2 block | AmpC no deterg | HCV inhibitor | AmpC inh detg | Pf growth 96h | Pf growth 48h
CSc1cccc(NC(=O)Cn2c(=O)n(Cc3ccccc3)c(=O)c3sc4ccccc4c32)c1 | nt | nt | nt | 6.7% | nt | nt
O=C(c1cc([N+](=O)[O-])ccc1N1CCOCC1)N1CCN(c2ccc([N+](=O)[O-])cc2)CC1 | -26.4% | -7.9% | 2.3% | -17.4% | 9.28µM* | ?
COc1ccc(C2=NN3C(=O)c4c(ccc(OC)c4OC)C3C2)cc1 (stereo not drawn) | 3.3% | ? | -17.8% | 1.0% | -15.8% | 2.62µM*
COc1ccc(-c2noc(-c3ccc(N4CCCCC4C)c([N+](=O)[O-])c3)n2)cc1OC (stereo not drawn) | nt | nt | nt | 21.1% | nt | nt
CCOC(=O)c1c(C)nn(-c2ccc(NC(=O)c3c(C)noc3C)cc2)c1C | -10.1% | 70.3% | -9.7% | -6.7% | -6.3% | -6.3%
COc1ccccc1Cn1nnc2c(=O)[nH]c(C3CCN(C(=O)c4ccc(C)cc4)CC3)nc21 | -0.7% | 80.1% | -11.1% | -2.5% | 38.2% | ?
O=C(Cn1c(=O)n(Cc2ccc(C(=O)NCc3ccc4c(c3)OCO4)cc2)c(=O)c2ccccc21)Nc1cccc(Cl)c1 | nt | nt | nt | -0.9% | nt | nt
O=C(NCCc1ccc(Cl)cc1)Nc1ccc(F)cc1 | 5.5% | -15.7% | 4.9% | 6.3% | -1.3% | 14.7µM*
Cc1oc2c(cc(NS(=O)(=O)c3ccc(F)cc3)c3ccccc32)c1C(=O)O | -20.1% | 23.8% | 29.4% | -11.0% | 7.38µM* | 3.1%
ON=C1c2ccccc2-c2ccc(Br)cc21 | -16.5% | nt | ? | nt | nt | nt
CC(=O)Nc1ccc2c(c1)N(C(C)=O)c1ccccc1CC2 | -9.7% | 44.3% | 4.2% | -0.4% | ? | ?
Cc1onc(-c2ccc(Cl)cc2Cl)c1-c1csc(N/N=C/c2ccccc2Cl)n1 | 4.1% | -30.9% | -16.8% | 6.3% | ? | 6.57µM*
O=C(Cn1cc2c(n1)CCCC2)Nc1ccccc1Br | 2.2% | 0.8% | -6.3% | -6.4% | 30.8% | nt
O=C(N/N=C\c1cc(Br)c(Br)o1)c1cncc(Br)c1 | -3.0% | -30.3% | 1.1% | -9.9% | -22.5% | 5.6%
Cc1ccc(C)c(S(=O)(=O)NCCc2csc(-c3ccc(Cl)cc3)n2)c1 | nt | nt | nt | 21.9% | nt | nt
Cc1cccc(N2CCN(CCNC(=O)C3COc4ccccc4C3)CC2)c1C (stereo not drawn) | nt | nt | nt | -2.5% | nt | nt
COC(=O)[C@@H]1CC[C@H](C)[C@@H](c2ccc(C)cc2)N1C(=O)c1ccc(/C=N/OCC[C@@H]2C=C[C@H](OC(C)=O)[C@@H](COC(C)=O)O2)cc1 | nt | 217.3% | 5.9%[8.37 µM] | -21.8% | 10.4µM* | ?
CCOc1ccc(-c2nc3c(c(SCC(=O)N4CCCCC4)n2)Cc2cccc(OC)c2O3)cc1 | nt | nt | nt | 13.3% | nt | nt
CCN(C(=O)Cn1c(=O)n(Cc2ccccc2)c(=O)c2c1c1cc(OC)ccc1n2C)c1ccccc1 | nt | nt | nt | -0.9% | nt | nt
CN(C)c1nc(N/N=C/c2ccccc2O)nc(Nc2ccc(F)cc2)n1 | 40.1% | -37.2% | ? | -3.2% | 2.0% | 3.7µM*
Fc1ccc(-c2cn(-c3ccccc3)c3[n+]2CCS3)cc1 | -19.9% | -13.3% | ? | 0.7% | 0.415µM* | 0.928µM*
O=[N+]([O-])c1ccc(Cl)c(/C=N/N2CCN(Cc3ccccc3)CC2)c1 | -5.8% | -26.1% | 5.7% | -3.1% | 35.3% | 23.4%
CC(C)Cn1c(-c2ccncc2)n[nH]c1=S | 48.4% | -4.6%[2.29 µM] | 9.9% | -2.1% | 3.7µM* | 2.5%
CCCn1c(N)c(N(C)C)c(=O)n(CC(=O)Nc2ccc(OC(F)(F)F)cc2)c1=O | 1.6% | 0.2% | -3.2% | 4.8% | 10.4µM* | -2.4%
CCCCn1c(SCC(N)=O)nc2ccc(N3CCOCC3)cc2c1=O | 13.5% | -10.9% | -9.4% | 3.0% | 1.4% | -11.0%
SMILES | AMA1 RON2 block | AmpC no deterg | HCV inhibitor | AmpC inh detg | Pf growth 96h | Pf growth 48h
Cc1cc(Cl)ccc1C(=O)C1CCCN(C(=O)/C=C/c2cnn(C)c2)C1 (stereo not drawn) | -12.2% | 70.0% | 13.5% | -1.6% | 4.15µM* | 8.1%
Cc1cc(=O)oc2c(C)c(OCC(=O)N3CCN(C(=O)C4COc5ccccc5O4)CC3)ccc12 (stereo not drawn) | 14.7% | 156.9% | 12.7% | -0.2% | 9.28µM* | 10.4µM*
COc1ccc(C(=O)OCC(=O)c2c[nH]c3ccccc23)cc1OC | 10.3% | -12.8% | -21.1% | 2.1% | 4.65µM* | 14.7µM*
COc1cc(NC(=O)CNc2ccc(Cl)c(S(=O)(=O)N3CCOCC3)c2)cc(OC)c1 | -12.4% | -15.2% | ? | -2.0% | ? | 5.22µM*
O=C(Cc1nc2ccccc2[nH]1)c1ccc([N+](=O)[O-])cc1 | 64.6% | -36.0% | -11.0% | ? | 2.94µM* | 1.85µM*
Cn1c(CCN2CCCCC2)nc2cc(NS(=O)(=O)c3ccc(Cl)cc3)ccc21 | -5.1% | 94.8% | ? | -1.0% | 3.3%[5.75 µM] | 2.08µM*
CCC(C)n1c(SCc2c(F)cccc2Cl)nc2ccsc2c1=O (stereo not drawn) | nt | nt | nt | 11.7% | nt | nt
COc1ccc(NC(=O)c2cc3ccccc3o2)cc1OC | 1.4% | -12.2% | -5.7% | -0.3% | ? | 18.3%
CCOc1ccc(N2C(=O)CC(SC(=NC)Nc3ccc(F)cc3)C2=O)cc1 (stereo not drawn) | 0.0% | -1.0% | 3.4% | -6.1% | 9.28µM* | ?
O=C(CCCCCn1c(SCc2ccncc2)nc2ccccc2c1=O)NCc1ccco1 | 0.5% | 47.6% | 10µM* | ? | 21.0% | 8.28µM*
Cc1cc(C(=O)NC2CCCc3c2cnn3-c2ccc(C(C)(C)C)cc2)nn1C (stereo not drawn) | -4.3% | 143.4% | 7.08µM* | 2.4% | 18.4% | -19.4%
COc1ccc(Cl)cc1NC(=O)CN(C)CC(=O)Nc1ccc(Br)cc1 | 29.1% | 65.8% | ? | ? | -23.6% | -15.9%
CC1=NN(c2ccccc2)C(=O)C1C=Nc1ccccc1O (stereo not drawn) | 46.7% | -36.2% | ? | 10.0% | ? | 5.22µM*
CS(=O)(=O)N(CC(N)=O)c1ccc(F)c(Cl)c1 | 21.4% | 0.316µM* | 1.0% | 1.9% | 96.6% | 1.6%
CC(=O)N1CCc2cc(S(=O)(=O)NC(CC(C)C)C(=O)NCCc3ccccc3)ccc21 (stereo not drawn) | nt | nt | nt | 1.3% | nt | nt
